PubChem BioAssay (NCI)
Compounds without any hit were thinned out: in the full panel of roughly 83,000, 20% have a hit.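 Percent growth is the endpoint: 0 to 100 indicates growth inhibition (40 means 60% inhibition), 0 means no net growth, and negative values indicate cell death.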 Activity calls are given as the source filed them. How the source made its calls: active means growth percent below 10; inactive means the rest.

The compounds below were run on RPMI-8226 leukemia (assay: NCI-60 one-dose screen, 48 h (100 = growth as untreated, 0 = no growth, -100 = all killed)). Conditions: 10 µM unless noted.
In the case of `Nc1ccc(F)c(Cl)c1F`, the growth is reported as 93.7% (inactive).
`COc1ccc(Br)c2c1C(=O)CC2` was tested, and the growth was 112% (inactive).
In the case of `Oc1cccnc1CN1CCCC1`, the growth is reported as 100% (inactive).
With `CC(C)(CC(=O)O)CC(=O)O` the growth was 104% (inactive).
`CN=S(=O)(OCCCCCOS(=O)(=NC)c1ccc(C)cc1)c1ccc(C)cc1` (stereo unspecified) was tested, and the growth was 75.2% (inactive).
With `NC(CO)(CO)c1ccccc1` the growth was 94.2% (inactive).
In the case of `CC1CC2C3CCC4=CC(=O)CCC4(C)C3CCC2(C)C1(O)C(=O)CO` (stereo unspecified), the growth is reported as 77.1% (inactive).
For `CN1CCN(C(=S)S)CC1`, the growth was 102% (inactive).
With `Nc1ncnc(Nc2ccccc2)n1` the growth was 96.7% (inactive).
`O=c1cc(C(F)(F)F)[nH]c(=S)[nH]1` was tested, and the growth was 111% (inactive).
`CCOC(=O)c1c(C)[nH]c(C)c1C=O` was tested, and the growth was 89.7% (inactive).
`CCOP(=O)(NC(c1ccccc1)c1ccccc1)OCC` was tested, and the growth was 104% (inactive).
For `CC(C)(C)[Si](C)(C)OCC1OC(n2cnc3c(N)ncnc32)CC1OS(C)(=O)=O` (stereo unspecified), the growth was 103% (inactive).
With `Nc1nc(Cl)cc(Cl)n1` the growth was 114% (inactive).
With `C=C(C)COc1ccc(C(C)(C)C)cc1` the growth was 104% (inactive).
For `Nc1ccc2c(c1)Cc1cc(N)c(N)cc1-2`, the growth was 101% (inactive).
In the case of `Clc1ccc(C(SCc2ccccc2)SCc2ccccc2)cc1`, the growth is reported as 83% (inactive).
In the case of `O=[N+]([O-])c1ccc(-c2nc(N(CCO)CCO)c3ccccc3n2)o1`, the growth is reported as 4.26% (active).
With `CCNC(=O)OCCc1c2ccccc2nc2ccccc12` the growth was 76.7% (inactive).
For `C=C(OC(C)=O)c1ccccc1`, the growth was 70.3% (inactive).
In the case of `O=C(OCc1ccccc1)n1nnc2ccccc21`, the growth is reported as 109% (inactive).
`Cc1ccc2nc(N)nnc2c1` was tested, and the growth was 95.4% (inactive).
For `CC(=O)NC(CCC(=O)c1ccccc1)C(=O)O` (stereo unspecified), the growth was 91.4% (inactive).
With `CCOC(=O)/C(C#N)=C\c1c[nH]c2ccccc12` the growth was 55.7% (inactive).
With `Nc1cc2ccccc2c(O)c1O` the growth was 12.7% (inactive).
With `NC(CSSCC(N)C(=O)O)C(=O)O` (stereo unspecified) the growth was 53.6% (inactive).
In the case of `COc1cc(C(=O)N2CCN(c3ccccc3)CC2)c2ccccc2n1`, the growth is reported as 35.1% (inactive).
In the case of `Cc1ccc(C)c(CCO)c1`, the growth is reported as 138% (inactive).
In the case of `S=c1nc2[nH]c3ccccc3c2n[nH]1`, the growth is reported as 74.2% (inactive).
For `NCCCN1CCCC1=O`, the growth was 107% (inactive).
In the case of `Cc1c(Cl)cccc1N=C=S`, the growth is reported as 86.3% (inactive).
`O=[n+]1ccn([O-])c2ccccc21` was tested, and the growth was 78.9% (inactive).
For `Nc1ncnc2c1ncn2C1OC(CO)C2OC21` (stereo unspecified), the growth was 103% (inactive).
`CCOc1ccc2c(c1)c(C)cc(C)[n+]2CC` was tested, and the growth was 52.1% (inactive).
With `Cc1ccc(S(N)(=O)=O)cc1Cl` the growth was 103% (inactive).
With `O=C1C=Cc2ccccc2/C1=C/c1[nH]c(=O)[nH]c1O` the growth was 87.3% (inactive).
